# Reference: the supplement of paper PMC8728848
# Shown is part of a subset that was picked to be rich in the strongest signals.
# Columns and labels:
# Test in all cases: glycan array binding signal (z-score within array); higher = stronger binding
# Details in all cases: glycan notation: IUPAC condensed, linker removed
# Fuc(a1-2)Gal = molecular target: Fuc(a1-2)Gal
# Summary of the method: (§1)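 Columns mapping to the same glycan were averaged after glycan names were converted to IUPAC-condensed notation. The data come from 3228 arrays in the Consortium for Functional Glycomics database, limited to those with an available protein sequence. Binding is reported as a within-array Z-score averaged across arrays of one protein sequence and across linkers.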
# [1] = molecular target: Fuc(a1-2)Gal(b1-3)GlcNAc(b1-2)Man(a1-3)[Fuc(a1-2)Gal(b1-3)GlcNAc(b1-2)Man(a1-6)]Man(b1-4)GlcNAc(b1-4)GlcNAc
# Summary of the method: as §1
# [2] = molecular target: Fuc(a1-2)Gal(b1-3)GlcNAc(b1-3)[Gal(b1-4)GlcNAc(b1-6)]Gal(b1-4)Glc
# Summary of the method: as §1
# [3] = molecular target: Fuc(a1-2)Gal(b1-3)[Fuc(a1-4)]GlcNAc(b1-3)[Gal(b1-4)GlcNAc(b1-6)]Gal(b1-4)Glc
# Summary of the method: as §1
# [4] = molecular target: Fuc(a1-2)Gal(b1-4)GlcNAc(b1-2)Man(a1-3)[Fuc(a1-2)Gal(b1-4)GlcNAc(b1-2)Man(a1-6)]Man(b1-4)GlcNAc(b1-4)[Fuc(a1-6)]GlcNAc
# Summary of the method: as §1
# [5] = molecular target: Fuc(a1-2)Gal(b1-4)GlcNAc(b1-2)[Fuc(a1-2)Gal(b1-4)GlcNAc(b1-4)]Man(a1-3)[Fuc(a1-2)Gal(b1-4)GlcNAc(b1-2)Man(a1-6)]Man(b1-4)GlcNAc(b1-4)GlcNAc
# Summary of the method: as §1
# [6] = molecular target: Fuc(a1-2)Gal(b1-4)[Fuc(a1-3)]GlcNAc(b1-2)[Fuc(a1-2)Gal(b1-4)[Fuc(a1-3)]GlcNAc(b1-4)]Man(a1-3)[Fuc(a1-2)Gal(b1-4)[Fuc(a1-3)]GlcNAc(b1-2)Man(a1-6)]Man(b1-4)GlcNAc(b1-4)GlcNAc
# Summary of the method: as §1
# Fuc(a1-2)Gal6S(b1-4)Glc = molecular target: Fuc(a1-2)Gal6S(b1-4)Glc
# Summary of the method: as §1
# [7] = molecular target: Fuc(a1-2)Gal6S(b1-4)Glc6S
# Summary of the method: as §1
# [8] = molecular target: Gal(a1-3)Gal(b1-3)[Fuc(a1-4)]GlcNAc(b1-2)Man(a1-3)[Gal(a1-3)Gal(b1-3)[Fuc(a1-4)]GlcNAc(b1-2)Man(a1-6)]Man(b1-4)GlcNAc(b1-4)GlcNAc
# Summary of the method: as §1
# [9] = molecular target: Gal(a1-3)Gal(b1-4)GlcNAc(b1-6)GalNAc
# Summary of the method: as §1
# Gal(a1-4)Gal(b1-4)GlcNAc = molecular target: Gal(a1-4)Gal(b1-4)GlcNAc
# Summary of the method: as §1
# Gal(a1-6)Glc = molecular target: Gal(a1-6)Glc
# Summary of the method: as §1
# [10] = molecular target: Gal(b1-3)GalNAc(b1-3)Gal(a1-4)Gal(b1-4)Glc
# Summary of the method: as §1
# [11] = molecular target: Gal(b1-3)GlcNAc(b1-3)Gal(b1-3)GlcNAc
# Summary of the method: as §1
# [12] = molecular target: Gal(b1-3)GlcNAc(b1-3)Gal(b1-4)[Fuc(a1-3)]GlcNAc
# Summary of the method: as §1
# [13] = molecular target: Gal(b1-3)GlcNAc(b1-3)Gal(b1-4)[Fuc(a1-3)]GlcNAc(b1-6)[Gal(b1-3)GlcNAc(b1-3)]Gal(b1-4)Glc
# Summary of the method: as §1
# Gal(b1-4)Gal = molecular target: Gal(b1-4)Gal
# Summary of the method: as §1
# [14] = molecular target: Gal(b1-4)GlcNAc(b1-2)[Gal(b1-4)GlcNAc(b1-4)]Man(a1-3)[Gal(b1-4)GlcNAc(b1-2)Man(a1-6)]Man(b1-4)GlcNAc(b1-4)GlcNAc
# Summary of the method: as §1
# [15] = molecular target: Gal(b1-4)GlcNAc(b1-3)Gal(b1-3)GlcNAc
# Summary of the method: as §1
# [16] = molecular target: Gal(b1-4)GlcNAc(b1-3)Gal(b1-4)GlcNAc(b1-3)Gal(b1-4)GlcNAc(b1-2)[Gal(b1-4)GlcNAc(b1-3)Gal(b1-4)GlcNAc(b1-3)Gal(b1-4)GlcNAc(b1-6)]Man(a1-6)[Gal(b1-4)GlcNAc(b1-3)Gal(b1-4)GlcNAc(b1-3)Gal(b1-4)GlcNAc(b1-2)Man(a1-3)]Man(b1-4)GlcNAc(b1-4)[Fuc(a1-6)]GlcNAc
# Summary of the method: as §1
# [17] = molecular target: Gal(b1-4)GlcNAc(b1-3)Gal(b1-4)GlcNAc(b1-3)Gal(b1-4)GlcNAc(b1-3)Gal(b1-4)GlcNAc(b1-3)Gal(b1-4)GlcNAc(b1-2)[Gal(b1-4)GlcNAc(b1-3)Gal(b1-4)GlcNAc(b1-3)Gal(b1-4)GlcNAc(b1-3)Gal(b1-4)GlcNAc(b1-3)Gal(b1-4)GlcNAc(b1-6)]Man(a1-6)[Gal(b1-4)GlcNAc(b1-3)Gal(b1-4)GlcNAc(b1-3)Gal(b1-4)GlcNAc(b1-3)Gal(b1-4)GlcNAc(b1-3)Gal(b1-4)GlcNAc(b1-2)Man(a1-3)]Man(b1-4)GlcNAc(b1-4)[Fuc(a1-6)]GlcNAc
# Summary of the method: as §1
# [18] = molecular target: Gal(b1-4)GlcNAc(b1-3)Gal(b1-4)GlcNAc(b1-6)[Gal(b1-3)]GalNAc
# Summary of the method: as §1
# [19] = molecular target: Gal(b1-4)GlcNAc(b1-3)Gal(b1-4)[Fuc(a1-3)]GlcNAc(b1-3)Gal(b1-4)[Fuc(a1-3)]GlcNAc
# Summary of the method: as §1
# [20] = molecular target: Gal3S(b1-4)[Fuc(a1-3)]GlcNAc6S
# Summary of the method: as §1
# Gal3S4S(b1-4)GlcNAc = molecular target: Gal3S4S(b1-4)GlcNAc
# Summary of the method: as §1
# Gal4S(b1-4)GlcNAc = molecular target: Gal4S(b1-4)GlcNAc
# Summary of the method: as §1
# [21] = molecular target: GalNAc(b1-3)Gal(a1-4)Gal(b1-4)GlcNAc
# Summary of the method: as §1
# [22] = molecular target: GalNAc3S(b1-4)[Fuc(a1-3)]GlcNAc
# Summary of the method: as §1
# GalNAc4S6S(b1-4)GlcNAc = molecular target: GalNAc4S6S(b1-4)GlcNAc
# Summary of the method: as §1
binder,measurement,setting,value
GS7807E-bfa-538-23-538 (Bacteroides fragilis) (protein) TDSFESFNTNEAGFDNDSKKQDFNYYGIPLGIIQQGIYFNYDWGSGKNWPFQTMQNLGADLFSGYVHDFNPFNEGKNNSTYYMMDGWNGSTWDNTYGYIMPEVQKSETINEKDNIGFFGITKILKVELMHRLSDLYGPIVYTQFGSKTGSTPDTQQEAYKAFFNDLDTGIAKIREYQKANPDIESFAKFDILMPQGKRTFSEWIRFANSLRLRLAVRIAMADSKLAVAEAQKALTDEEGLLEGNDEVVAVSTSSGYTNPFGEINKAWGEVFMNANMESLLVGYEDPRMEKYFDKATGSDATSLIDYKGTYKGIRQGTGFSHKNYNGHSKSTITQQTDAVLMTPAEVWFLRAEAALRGWSSESVKDCYEKGVKASFAQWGAAGAEAYLESDRKPSDYVDAFKAANNVKAVNTLTPKWDDAAGNEDKLGRIITQKWLAMFPEGGEAWAEQRRTGYPRLFPVLVNQSEGTVDTNLGPRRLNFFVGIKTTNPEQYTQLVNALGGIDNCGTRLWWDTGRNF,glycan array binding signal (z-score),Fuc(a1-2)Gal,-0.69
same,glycan array binding signal (z-score),[1],3.42
same,glycan array binding signal (z-score),[2],1.03
same,glycan array binding signal (z-score),[3],-0.553
same,glycan array binding signal (z-score),[4],-0.382
same,glycan array binding signal (z-score),[5],0.002
same,glycan array binding signal (z-score),[6],0.988
same,glycan array binding signal (z-score),Fuc(a1-2)Gal6S(b1-4)Glc,-0.644
same,glycan array binding signal (z-score),[7],-0.639
same,glycan array binding signal (z-score),[8],10.5
same,glycan array binding signal (z-score),[9],0.296
same,glycan array binding signal (z-score),Gal(a1-4)Gal(b1-4)GlcNAc,0.333
same,glycan array binding signal (z-score),Gal(a1-6)Glc,-0.29
same,glycan array binding signal (z-score),[10],0.143
same,glycan array binding signal (z-score),[11],0.812
same,glycan array binding signal (z-score),[12],-0.465
same,glycan array binding signal (z-score),[13],-0.627
same,glycan array binding signal (z-score),Gal(b1-4)Gal,-0.624
same,glycan array binding signal (z-score),[14],3.32
same,glycan array binding signal (z-score),[15],-0.306
same,glycan array binding signal (z-score),[16],4.56
same,glycan array binding signal (z-score),[17],0.867
same,glycan array binding signal (z-score),[18],4.07
same,glycan array binding signal (z-score),[19],0.531
same,glycan array binding signal (z-score),[20],-0.155
same,glycan array binding signal (z-score),Gal3S4S(b1-4)GlcNAc,-0.693
same,glycan array binding signal (z-score),Gal4S(b1-4)GlcNAc,-0.708
same,glycan array binding signal (z-score),[21],-0.246
same,glycan array binding signal (z-score),[22],3.75
same,glycan array binding signal (z-score),GalNAc4S6S(b1-4)GlcNAc,-0.65
